Results reported in ChEMBL document CHEMBL3988442, “University of Dundee, Small-Polar-MMV Screening Library” (2021).
In all, about 48,000 compounds went through this assay and about 13,000 (27%) showed an effect of 50% or more. The list shows a part of the results.

Test system: Wolbachia pipientis
Test: Anti-Wolbachia Cell-Based Screen
Assay type: functional
Set-up: scale not given: in the data most compounds retested in dose-response had high values
Details: 5 µM

Compound | Percent Effect [%]
O=C(Nc1cc(CSCCO)ccn1)c1cc2ccccc2[nH]1 | -29.11
COc1ccccc1-c1cc(NC(=O)CCS(=O)(=O)C2CCCC2)[nH]n1 | 7.035
CS(=O)(=O)N[C@@H]1COC[C@@H]2CN(Cc3ccoc3)C[C@@H]21 | 104.1
COc1cccc(C(=O)N2CC[C@@H]3[C@H](CC2)N(C)CCS3(=O)=O)c1.O=C(O)C(F)(F)F | -1.721
COCCNC(=O)C(C)S(=O)(=O)c1ccc(OC)cc1 (configuration not stated) | -5.557
CCc1ccc(CN2C[C@@H]3COC[C@H](NS(C)(=O)=O)[C@@H]3C2)o1.O=C(O)C(F)(F)F | 136.7
CC(C)NC1CCc2c(ccc(=O)n2CCN2CCCC2=O)C1.O=C(O)C(F)(F)F (configuration not stated) | -4.2
COc1cccc(CNCc2c(C)nc3sc(C)cn23)c1OC | -11.36
c1ccc(-c2nc(CN3CCn4c(nnc4C4CC4)C3)no2)cc1 | -9.405
COC1CCN(S(=O)(=O)N2CC[C@@](O)(C3CCC3)[C@H](C)C2)CC1 | -8.21
COc1ccc(F)c(-c2cc(NCCO)nc(N)n2)c1 | -1.904
CN(Cc1nc(Cc2cccc(C(F)(F)F)c2)no1)C(C1CC1)C1CC1 | 104.1
Cc1cc(C)nc(N2CCc3ccc(OC(F)F)cc3C2)n1 | 7.415
COCC(=O)N1CCC2(CC1)CC(c1cnn(C)c1)C(=O)N2 (configuration not stated) | 4.267
c1cncc(-c2c[nH]c([C@@H]3COCCN3Cc3ccncc3)n2)c1 | -1.952
O=C(Cc1cccs1)N1CCC(O)(CN2CCc3ccccc3C2)C1 (configuration not stated) | 105.2
COc1ccc(-c2ccc(C3CNCCO3)nc2)cc1.Cl (configuration not stated) | 122.1
Cc1cccc(Cn2cc(C)c(N)n2)c1 | 142
Cc1cccc(C(=O)NCC(O)c2ccc(F)cc2F)c1 (configuration not stated) | 14.48
CN(Cc1noc(C2CC2)n1)C1CCN(CC(=O)N2CCOCC2)C1 (configuration not stated) | 87.19
CN(C)c1ccc2c(c1)CN(C(=O)c1ccco1)C2c1cnco1 (configuration not stated) | 6.499
Cc1nc(CN2CCC3(CCN(C(=O)c4ccoc4C)CC3)C2)cs1.O=C(O)C(F)(F)F | 2.621
CCS(=O)(=O)NC1CCCN(c2cc(C)ccc2F)C1=O (configuration not stated) | -7.776
CC1(C(=O)N2CCOCC2)CN(Cc2ccccn2)CCO1 (configuration not stated) | -10.18
O=C(O)CC[C@@H]1CN(c2ccncc2)CC[C@@H]1N1CCOCC1 | -3.387
COc1cccc(S(=O)(=O)NC2CNC(=O)C2)c1 (configuration not stated) | 1.379

Compound | Percent Effect [%]
CC(C)(C)C(=O)N1CCCC1c1nc(O)cc(-c2ccccn2)n1 (configuration not stated) | -2.189
CC(C)c1nc(CN2CCCC(O)C2)cs1 (configuration not stated) | 12.3
CCc1c(C)nc2ccccc2c1N1CCC(O)CC1 | 26.44
Cc1cccc(-c2nnn3c2COC(CNS(=O)(=O)C2CC2)C3)c1 (configuration not stated) | -1.824
O=C(N1CCCC1)N1CCC2(CC1)COCCN(Cc1cccnc1)C2.O=C(O)C(F)(F)F.O=C(O)C(F)(F)F | -4.319
COc1cc(N2CCC3(CC2)CC(N2CCOCC2)C3)ncn1.O=C(O)C(F)(F)F | -37.73
Cc1c(Cl)c(C(=O)N2CC(c3cccnc3)C2)nn1C | 11
Cc1cccc(-c2noc([C@@H]3Cc4nc[nH]c4CN3)n2)c1 | -0.5604
CNC(=O)CCC(=O)N1CCOC(c2ccc3cc(OC)ccc3c2)C1 (configuration not stated) | 9.004
CN(C)C(=O)[C@@]12CCO[C@@H]1CCN(Cc1ccc3c(c1)OCO3)C2.O=C(O)C(F)(F)F | 104.9
Cc1noc(C)c1CN1CCc2ncnc(-c3ccncc3)c2CC1.O=C(O)C(F)(F)F.O=C(O)C(F)(F)F | 90.01
CCOc1cc(NC(=O)NCCn2cnnc2CC)ccc1C | -0.5638
O=C(NC1CCS(=O)(=O)C1)N1CCN(c2cnccn2)CC1 (configuration not stated) | 3.203
COc1ccc(OC)c(CN2CCC(c3cc(O)nc(C)n3)C2)c1 (configuration not stated) | 99.72
Cn1c(=O)cc(C(=O)NC(Cc2ccsc2)c2cccnc2)[nH]c1=O (configuration not stated) | 175.1
COc1ccc(C(=O)N2CCC3(CC2)c2ccccc2[C@@H](N)[C@@H]3O)cc1 | -1.286
Cc1ncc2c(n1)CN(CCCc1nc3ccccc3o1)CC2 | -1.914
Cc1noc(C(C)N2CCN(CC(=O)N3CCCC3)CC2)n1 (configuration not stated) | 104.8
CNC(=O)c1cnc2n1CCN(Cc1cccnc1)C2.O=C(O)C(F)(F)F.O=C(O)C(F)(F)F.O=C(O)C(F)(F)F | 0.3449
CCC(=O)N1CC[C@H]2C(=O)N(Cc3ccc(OC)cc3)CCO[C@H]2C1 | 5.242
O=C(NCc1ccc2c(c1)OCO2)[C@H]1C=CCN1c1ncccn1 | 120.2
CC(c1cc(F)ccc1F)N(C)CCS(=O)(=O)CCC(N)=O (configuration not stated) | -2.852
O=C(C1=CCCC1)N1C[C@@H]2COC[C@]2(COCC2CC2)C1 | 119
O=C(NCCNS(=O)(=O)c1cccc(Cl)c1)C1CCCO1 (configuration not stated) | -1.895
CCCS(=O)(=O)N1Cc2nccn2CC(CN(C)C)C1.O=C(O)C(F)(F)F (configuration not stated) | -8.912
CCNC(=O)N1CC[C@H]2CC(=O)N(CCN3CCNC3=O)CC[C@H]2C1 | 12.62
